Screening data from PubChem.
proKLK7 act: activates the human kallikrein-7 zymogen; purified proKLK7, EDANS-DABCYL substrate fluorescence; 100% is mature enzyme control, 0% vehicle; activation, % at 7 µM; 0.9% of 370,000 active; AID 652039;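 active means activation above the mean of all tested compounds plus 3 SD, computed per campaign excluding outliers beyond control limits, cut at about 13% in these data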
GRIN3A LBD mod: modulates the human NR3A ligand-binding domain | 2.5% of 340,000 active | AID 1259313 | Tm shift relative to glycine control, % at 25 µM | NR3A LBD differential scanning fluorimetry, Tm shift; 0% = protein alone, 100% = glycine-bound protein;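 active means melting temperature shift of at least 10% of the positive control shift, at one fixed dose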
ADAM10 inh: ADAM10 inhibition, QFRET primary screen. recombinant ADAM10, EDANS/DABCYL FRET peptide cleavage, 3 h. 0.62% of 370,000 active. inhibition, % at 7 µM. AID 720582. O14672;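 active means inhibition above a per-campaign cutoff equal to the mean of compounds falling between control-based bounds plus 3 SD, cut at about 20% in these data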;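 further: 0% = DMSO wells while the 100% control is not disclosed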
ADAM17 inh: ADAM17 inhibition, QFRET primary screen; inhibition, % at 6.95 µM; 0.83% of 370,000 active; recombinant ADAM17, EDANS/DABCYL FRET peptide cleavage;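 active means inhibition above the mean of compounds lying between control limits plus 3 SD, set per campaign, cut at about 8.5% in these data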;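 further: 0% = DMSO-only wells as the low control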
Target sequence (P78536 215-824 limits assumed): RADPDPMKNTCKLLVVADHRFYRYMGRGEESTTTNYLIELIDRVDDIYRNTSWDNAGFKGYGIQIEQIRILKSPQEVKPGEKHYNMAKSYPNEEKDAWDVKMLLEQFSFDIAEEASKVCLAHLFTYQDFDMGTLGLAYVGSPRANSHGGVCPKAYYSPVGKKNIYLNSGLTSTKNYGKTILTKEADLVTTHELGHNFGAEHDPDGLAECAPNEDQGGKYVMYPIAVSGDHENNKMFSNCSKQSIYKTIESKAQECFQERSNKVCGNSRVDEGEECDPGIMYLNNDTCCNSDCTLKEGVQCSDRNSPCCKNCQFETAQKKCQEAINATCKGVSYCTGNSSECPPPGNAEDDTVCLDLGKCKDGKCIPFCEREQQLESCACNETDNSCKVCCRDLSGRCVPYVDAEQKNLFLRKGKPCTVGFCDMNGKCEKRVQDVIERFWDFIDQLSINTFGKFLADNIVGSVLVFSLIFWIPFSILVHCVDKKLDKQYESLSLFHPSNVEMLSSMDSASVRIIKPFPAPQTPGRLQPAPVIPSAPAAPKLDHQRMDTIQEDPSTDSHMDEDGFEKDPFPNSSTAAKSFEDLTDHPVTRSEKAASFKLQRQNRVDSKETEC
rCAG binder-1: molecules binding r(CAG) RNA repeats. r(CAG) RNA repeat, TO-PRO-1 dye displacement fluorescence. inhibition, % at 3 µM. 1.3% of 370,000 active. AID 651821;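 active means inhibition above the plate cutoff, the mean of all test compounds on that plate plus 3 SD, cut at about 35% in these data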;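 further: 0% = DMSO alone and 100% = 100 µM mitoxantrone as full dye displacement; higher means more dye released from RNA so lower well fluorescence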
AHR act: activators of human aryl hydrocarbon receptor; P35869; AHR-responsive luciferase reporter cells, luminescence; activation, % at 5 µM; 2.5% of 320,000 active; AID 2796; in the data active means activation above about 47%;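 further: 0% = vehicle wells and 100% = reference agonist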
rCAG bind conf: r(CAG) RNA repeat binding, confirmation | shares compounds with rCAG binder-1 | TO-PRO-1 dye displacement fluorescence | inhibition, % at 3 µM | 70% of 4,300 active | AID 652065;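 active means inhibition above a per-plate cutoff, the mean inhibition of sample wells plus 3 SD, cut at about 35% in these data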;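 further: loss of TO-PRO-1 fluorescence as compound displaces dye from 1x1 AA loop RNA; 0% = DMSO only wells and 100% = 100 µM mitoxantrone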
dCAG dye counter: DNA CAG dye complex inhibition counter-screen | shares compounds with rCAG binder-1 | d(CAG) DNA oligo TO-PRO-1 dye displacement, fluorescence | inhibition, % at 3 µM | 94% of 4,300 active;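 active means inhibition above its plate's cutoff, the mean test-well inhibition plus 3 SD, cut at about 4.8% in these data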;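 further: 0% = DNA dye mix with DMSO and 100% = 100 µM mitoxantrone; hits displace the dye from DNA and so lower well fluorescence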
dCAG dye DR: counter-screen for rCAG binders: inhibitors of DNA CAG TO-PRO-1 complex. IC50, µM. shares compounds with rCAG binder-1. AID 686960. 20% of 250 active. DNA CAG/GTC duplex TO-PRO-1 dye displacement fluorescence; in the data active means IC50 below about 10 µM
dCAG DNA bind: inhibits DNA CAG/GTC TO-PRO-1 complex, rCAG binder counter-screen | shares compounds with rCAG binder-1 | d(CAG) DNA duplex TO-PRO-1 dye displacement, fluorescence | IC50, µM | 80% of 30 active | AID 720649
rCAG binder-2: binds r(CAG) RNA repeats in late stage dose response; shares compounds with rCAG binder-1; r(CAG) RNA TO-PRO-1 dye displacement, fluorescence; IC50, µM; 100% of 30 active; AID 720651
The depositor's hits bear a star; i = inactive; . = no result given. Only some compounds are listed: those with a hit (about 7% of all), similar ones and a draw of the others. Unless noted, how the calls were made is not given here.

SMILES	proKLK7 act	GRIN3A LBD mod	ADAM10 inh	ADAM17 inh	rCAG binder-1	AHR act	rCAG bind conf	dCAG dye counter	others
O=C(O)CCCCCn1c(O)c(C=C2N=c3ccccc3=N2)sc1=S	1.5	-5.4	-22.4	-12.9	83.5*	25.6	64.6*	29.0*	dCAG dye DR=i;dCAG DNA bind=2.41*;rCAG binder-2=0.981*
CCN(CC)Cc1c(C(=O)N/N=C/c2cccc3ccccc23)nnn1-c1nonc1N	0.1	-3.7	2.0	0.2	3.5	1.7	.	.
O=C(COC(=O)c1cc(S(=O)(=O)N2CCCC2)ccc1O)Nc1ccc(SC(F)F)cc1	-0.4	13.2*	-32.9	-6.1	45.5*	2.0	40.4*	11.1*
O=C(NCc1ccccc1)[C@@H]1CCCN1C(=O)[C@H]1CCCN1C(=O)C1CCCCC1	0.5	.	2.3	-0.3	0.2	.	.	.
Cc1ncc(CO)c(/C=N/NC(=O)c2ccoc2C)c1O	-65.0	-0.1	i	-428.5	-3.5	.	.	.
COc1cccc(-n2c(SCC(N)=O)nnc2-c2ccncc2)c1	0.8	-7.5	-0.3	-1.6	-2.8	1.4	.	.
CCN(CC)c1ccc(C(=C2C=CC(=[N+](CC)CC)C=C2)c2ccc(S(=O)(=O)O)cc2S(=O)(=O)[O-])cc1	-0.2	-2.5	-6.8	-0.4	45.5*	.	58.1*	17.6*
O=C(Nc1ccc(S(=O)(=O)Nc2ncccn2)cc1)c1ccccc1NS(=O)(=O)c1ccc(Cl)cc1	-0.1	2.1	-14.0	-2.8	41.5*	1.0	65.5*	26.1*
COc1ccccc1NS(=O)(=O)c1cc(C(=O)Nc2ccc(S(=O)(=O)Nc3onc(C)c3C)cc2)ccc1C	-0.4	2.3	-8.6	-1.8	69.8*	.	78.1*	30.4*	dCAG dye DR=i
CCCS(=O)(=O)NC(=O)C1(C)CCN(C(=O)c2cc(C)nn2C(C)(C)C)C1 (stereo not given)	1.0	.	1.7	5.0	2.6	.	.	.
COc1ccc(C2C(C(=O)N3CCOCC3)CC(=O)N2c2ccc(OC)cc2)cc1 (stereo not given)	0.0	.	-1.9	-2.3	3.3	.	.	.
CCCCC[C@@H]1C=C(C(=O)O)[C@H](c2ccc(OC)c(OC)c2)N1S(=O)(=O)c1ccc(C)cc1	0.7	-0.5	-10.7	-3.6	49.9*	-0.4	43.6*	13.6*
CCn1c(=NC(=O)c2cccc(N3C(=O)CCC3=O)c2)sc2c(OC)ccc(OC)c21	-0.1	-6.2	-7.4	1.7	1.7	13.9	.	.
Nc1ccc(S(=O)(=O)NN=CC=Cc2ccccc2[N+](=O)[O-])cc1	0.1	0.6	-54.9	1.6	4.7	.	.	.
CCCC[C@@H]1C=C(C(=O)O)[C@H](c2ccc(CC)cc2)N1S(=O)(=O)c1ccc(C)cc1	-0.4	-2.6	2.9	4.2	65.7*	-0.1	49.1*	15.1*
COc1cc(C=NNc2ccc(S(=O)(=O)Nc3ccccc3C(=O)O)cc2[N+](=O)[O-])ccc1O	-0.7	18.8*	12.4	5.2	89.9*	-0.4	90.5*	68.7*
CC1(C)Oc2ccc(C(=O)NC3CCCC3)cc2NC1=O	-0.7	.	-3.0	1.4	0.6	.	.	.
O=C(/C=C/c1ccccc1)Nc1cc(NC(=O)/C=C/c2ccccc2)cc(C(=O)O)c1	0.7	-1.5	18.4	5.5	75.0*	.	80.7*	52.1*
O=S(=O)(NC1=NCCCCC1)c1ccc2sc(NS(=O)(=O)c3ccc4ccccc4c3)nc2c1	-0.8	3.5	6.6	-3.5	56.4*	-1.4	63.0*	27.7*
O=C(O)CC(NC(=O)c1sc2ccccc2c1Cl)c1ccc(OC2CCCC2)cc1 (stereo not given)	-0.7	1.3	14.3	0.6	58.5*	2.0	72.8*	25.1*	dCAG dye DR=i
Cc1cc(/C=C2/NC(=O)N(Cc3ccccc3F)C2=O)c(C)n1-c1ccccn1	1.6	-2.7	-36.6	-7.1	3.5	43.1	.	.
O=C(Nc1ccc(C(=O)O)cc1)/C(=C\C=C\c1ccccc1)NC(=O)c1cccc(Br)c1	0.3	-7.3	10.9	7.9	78.0*	0.0	80.0*	51.5*
O=C(NC(=S)N(Cc1ccccc1)Cc1ccccc1)C1CCCCC1	0.3	-5.5	0.1	-0.4	2.4	4.8	.	.
CCN1C(=O)/C(=C2\SC(=S)N(c3c(C)n(C)n(-c4ccccc4)c3=O)C2=O)c2ccccc21	0.9	2.0	0.0	3.0	4.3	0.8	.	.
FC(F)(F)c1ccccc1CN1CCCc2nc(-c3ccc(Br)cc3)ccc21	-2.7	.	-60.2	-16.0	6.7	.	.	.
SMILES	proKLK7 act	GRIN3A LBD mod	ADAM10 inh	ADAM17 inh	rCAG binder-1	AHR act	rCAG bind conf	dCAG dye counter	others
CC1CC(C)CN(C(=O)c2cccc(S(=O)(=O)Nc3cc(C(F)(F)F)ccc3Cl)c2)C1 (stereo not given)	0.3	-6.3	2.1	1.9	71.1*	-1.2	66.2*	27.3*
C[C@@H]1C[C@H]2[C@@H](Cc3ccccc3)C(=O)N3[C@H](c4ccccc4)[C@H](C)C[C@H]3[C@@H](Cc3ccccc3)C(=O)N2[C@@H]1c1ccccc1	0.8	.	10.3	5.1	5.9	.	.	.
O=C(/C=C/c1ccccc1)Nc1scc(-c2ccccc2)c1C(=O)O	0.2	-20.0	6.3	1.1	55.2*	.	32.6	6.0*
COC(=O)C1=C(O)/C(=C\c2ccc(CNS(=O)(=O)c3ccc(Cl)cc3)o2)N=C1C	1.2	-3.9	-1.2	-0.4	36.8*	1.3	42.0*	14.5*
COc1ccc(C(=O)Nc2ccc(S(=O)(=O)Nc3onc(C)c3C)cc2)c(OC)c1	-0.1	-0.8	-1.2	-3.0	40.7*	-0.2	20.3	4.0
CC1=NN(c2ccccc2)C(=O)C1=Cc1ccccc1	0.7	.	-8.9	-3.7	10.1	.	.	.
Cc1cc2oc(C(=O)Nc3ccc(S(=O)(=O)Nc4ncccn4)cc3)c(C)c2cc1Cl	-0.1	0.7	-11.0	-5.3	1.6	.	.	.
c1cc(-c2ccc3c(c2)CCO3)n2cnnc2c1	-0.1	.	-96.7	-23.9	-1.4	.	.	.
COc1ccc(NC(=O)C2CCCO2)cc1 (stereo not given)	-0.1	-1.7	-47.2	-4.5	0.6	5.2	.	.
COc1ccc(OCC(=O)Nc2cc3oc4ccccc4c3cc2OC)cc1	.	-10.9	.	.	.	4.3	.	.
COc1ccc(/C=C2\SC(=O)N(CCCC(=O)Nc3ccc(C(=O)O)cc3)C2=O)cc1OC	0.4	1.0	-8.5	-3.7	5.4	-12.9	.	.
